KB-V1 cytotox = qHTS assay for MDR1-selective chemotherapeutics: Primary screen using the drug-selected MDR subline cells KB-V1. KB-V1 MDR cells viability, CellTiter-Glo, 72 h. Potency, µM (series often up to 46.1 µM), hits mostly cytotoxic. 400,000 compounds, 3.4% hits; also: potency is read from the fitted curve at half-maximal effect; % is scaled to controls: 0 for no effect and ±100 for the full control effect; nearly all actives have a fitted effect of over 60% in size
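Cytotoxicity toward P-gp-expressing KB-V1 cells was determined as loss of CellTiter-Glo luminescence after 72 h at 37 degrees C. Compounds were tested in quantitative HTS format across a concentration range, with curves fitted to normalized data.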
KB-3-1 tox = qHTS assay for MDR1-selective chemotherapeutics: Primary screen using the parental adenocarcinoma cell KB-3-1. KB-3-1 viability, CellTiter-Glo ATP luminescence, 72 h. Potency, µM (top dose mostly 46.1 µM), usual class: cytotoxic. 400,000 compounds, 1.4% hits. AID 1347075, 2019; also: potency is read from the fitted curve at half-maximal effect; % is scaled to controls: 0 for no effect and ±100 for the full control effect; nearly all actives have a fitted effect of over 60% in size
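Cytotoxicity in the drug-sensitive parental line KB-3-1 was scored as loss of CellTiter-Glo luminescence following 72 h incubation with compound. Values come from curve fitting of normalized concentration-response data.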
SW480 rerep = A quantitative high throughput screen for small molecules that induce DNA re-replication in SW480 colon adenocarcinoma cells | SW480 DNA re-replication, Hoechst DNA content imaging, 48 h | Potency, µM (highest dose often 46.1 µM), for inactives: at the top dose re-replication activation, hits mostly activators | 340,000 compounds, 1.8% hits | AID 624297, 2012; also: potency is read from the fitted curve at half-maximal effect; % of control where 0% means no effect; nearly all actives have a fitted effect of over 55% in size
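Compounds, transferred as 23 nL by pin tool, were incubated with cells for 48 hr; DNA content per nucleus was then quantified by Hoechst staining and fluorescence plate imaging.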
MCF10A rerep = A quantitative high throughput screen for small molecules that induce DNA re-replication in MCF 10a normal breast cells; 350,000 compounds, 2.9% hits; Potency, µM (titrated, usually from 46.1 µM), inactives show at the top dose activity, positive = re-replication, most hits filed as activators; MCF 10A DNA re-replication, Hoechst nuclear intensity, 48 h; also: potency is read from the fitted curve at half-maximal effect; % of control where 0% means no effect; nearly all actives have a fitted effect of over 50% in size
IL-1B inflam inh = qHTS for Inhibitors of Inflammasome Signaling: IL-1-beta AlphaLISA Primary Screen. activity change, % at 57.5 µM. AID 743279, 2014. THP-1 LPS/ATP IL-1B secretion, AlphaLISA, 16 h; stronger effect = lower value. 360,000 compounds, 4.7% hits; in the data active = activity change below about -50%; inconclusive = mostly about -30% to -49%; also: % is scaled to controls: 0 for no effect and ±100 for the full control effect
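Secreted IL-1B measured by AlphaLISA bead assay after 16 h compound exposure of THP-1 cells; compounds (final up to 57.5 uM) added 1 h before LPS (250 ng/mL) and ATP (1.25 mM) stimulation; lower signal means less secretion.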
The depositor's hits bear a star; i = inactive; u = inconclusive; x = no result given. The list is not random: actives were taken first. Their share in the collection is about 9.9%. Unless noted, calls follow the shape of the dose curve; as a rule, active = well fitted curve in the direction sought with a large enough effect; inconclusive = small, poorly fitted or top-dose-only effect, or another doubt; inactive = no such curve, though single readings can be large; an effect the other way counts as inactive or inconclusive.

SMILES	KB-V1 cytotox	KB-3-1 tox	SW480 rerep	MCF10A rerep	IL-1B inflam inh
CCOC(=O)c1cnc(SCc2ccccc2)nc1N	u	i	5.5%	-12.2%	-13.9
CCOC(=O)c1c(-c2ccccc2)csc1NC(=O)CSc1nnc(C)s1	u	u	-9.1%	u	-29.9
CCCCn1c(SCC(=O)Nc2ccc3c(c2)OCCO3)nnc1C(CC)N(C)C (stereo not drawn)	i	i	-0.4%	3.0%	-5.7
CCc1n[nH]c(=S)n1/N=C/c1cc(Br)c(O)c(OC)c1	u	i	14.4%	-2.2%	39.0
Cc1cccc(C)c1N1CCN(C(=O)Cn2cncn2)CC1	i	i	-1.8%	-2.4%	-2.9
CC(C)(C)OC(=O)N1CCN(C(=O)Nc2ccc3c(c2)OCCO3)CC1	u	i	1.2%	-0.5%	-1.4
CCCCN(C)C(=O)c1nc2ccccn2c1CN1CCC[C@H]1CO	i	i	-0.2%	6.9%	12.0
NC(=O)C1CCN(C(=O)c2ccc3c(=O)n(Cc4ccco4)c(SCc4ccc([N+](=O)[O-])cc4)nc3c2)CC1	i	u	1.0%	11.9%	-18.9
Cc1ccccc1CN(c1ccc(C(=O)Nc2ccccc2C(=O)NCc2ccco2)cc1)S(C)(=O)=O	8.2µM*	i	-12.4%	20.7%	-5.2
Brc1ccc2c(c1)-c1ccccc1C1=NCCN12	10.3µM*	u	x	x	-103.7*
S=C(Nc1ccccc1)NC1CCN(Cc2ccccc2)CC1	u	i	-5.1%	1.8%	-26.9
COC(=O)C[C@H]1CC[C@H](NC(=O)c2cccc(F)c2)[C@@H](CO)O1	i	i	x	x	0.0
O=c1oc2ccc3ccccc3c2cc1-c1nnc(-c2ccccc2)o1	u	i	0.7%	1.03µM*	-58.3*
COc1ccc(/C=C/C(=O)c2nc3ccccc3n2CC(=O)c2ccc(OC)cc2)cc1	23.1µM*	i	16.0%	1.8%	-27.0
O=C(CC1C(=O)N(c2ccc(Cl)cc2)C(=S)N1CCc1ccncc1)Nc1ccc(F)cc1 (stereo not drawn)	i	i	0.0%	-12.6%	-62.5*
O=C1C=C(Nc2ccccc2O)c2ccccc2C1=O	20.6µM*	18.4µM*	6.51µM*	u	-90.3*
O=C1C=C(Nc2ccc(F)cc2)c2ccccc2C1=O	20.6µM*	u	9.2µM*	u	-0.4
N#CC1=C(N)NC(SCc2ccccc2)=C(C#N)C12CCCC2	u	u	u	18.4µM*	2.4
COCCCNC(=O)c1c(N)n(-c2ccc(S(N)(=O)=O)cc2)c2nc3ccccc3nc12	i	i	9.2µM*	7.31µM*	-13.4
O=C(N/N=C/c1ccccn1)c1cccc([N+](=O)[O-])c1	i	i	u	15.6%	-95.7*
COc1cc(/C=N/NC(=O)c2ccncc2)ccc1OC(=O)c1cccc(Br)c1	i	i	-16.7%	-19.2%	7.2
CC1CCCCC1NC(=O)COC(=O)c1c2c(nc3ccccc13)/C(=C/c1ccco1)CC2 (stereo not drawn)	i	i	14.6µM*	16.4µM*	-15.0
Cc1ccc2c(c1)nnn2C1CCN(CC(=O)NCCc2ccccc2)CC1	u	i	u	26.6%	-68.1*
COc1ccc(-c2cc(C(F)F)n3ncc(C(=O)n4ccnc4C)c3n2)cc1	i	i	u	16.4µM*	-21.3
Cc1cccnc1NC(=O)c1ccc(OCC2CCCO2)cc1 (stereo not drawn)	i	i	-7.5%	6.1%	-11.9
SMILES	KB-V1 cytotox	KB-3-1 tox	SW480 rerep	MCF10A rerep	IL-1B inflam inh
COc1ccc(/C=N/NC(=O)C(=O)N2CCCCCC2)cc1	i	i	-16.5%	20.4%	-4.5
CNC(=O)COc1coc(CN2CCN(c3cccc(Cl)c3)CC2)cc1=O	i	i	-19.6%	12.4%	15.2
COc1ccc(C2=NOC(C(=O)Nc3ccc(C(C)=O)cc3)C2)cc1OC (stereo not drawn)	14.6µM*	i	-8.4%	16.8%	-12.7
C=COC(=O)NC1CCc2cc(OC)c(OC)c(OC)c2-c2ccc(SC)c(=O)cc21 (stereo not drawn)	u	0.0065µM*	u	17.4%	43.0
Cc1ccc(-c2csc3nc[nH]c(=S)c23)cc1	u	u	u	u	-14.8
COc1ccccc1NC(=O)C1CCCN(c2nc(C)cc(C)n2)C1 (stereo not drawn)	u	i	-5.8%	6.9%	13.9
CC1CCCCN1C(=S)Nc1ccc2nc3n(c(=O)c2c1)CCCCC3 (stereo not drawn)	u	i	5.4%	u	1.7
O=[N+]([O-])c1cccc(/C=C/c2nc[nH]c2[N+](=O)[O-])c1	i	i	9.0%	-1.5%	-29.1
CCc1nnc(NC(=O)CSc2nccn2-c2cc(C)cc(C)c2)s1	i	18.4µM*	u	u	-10.9
COC(=O)c1ccccc1NC(=O)Cn1nnc(-c2ccc3c(c2)OCO3)n1	i	u	-0.6%	10.8%	6.5
O=C(CSC1=NS(=O)(=O)c2cc(F)ccc2N1)NCc1ccccc1Cl	i	i	-5.2%	1.0%	0.5
COc1ccc(/C=N/NC(=O)c2cccnc2)c(C(=O)O)c1OC	i	i	-11.3%	1.5%	0.0
CC(=O)N1CCN(Cc2nc3cc(NC(=O)c4ccccc4Cl)ccc3n2C)CC1	i	i	0.7%	0.1%	56.8
Cc1ccc(C)c(C(=O)CN2C3=NCCCN3c3ccccc32)c1	i	i	2.1%	u	-66.4*
Cn1cc(/C=C/c2ccnc3ccccc23)c2ccccc21	i	u	x	x	x
CC(O)c1nc2ccccc2n1C/C=C/c1ccccc1 (stereo not drawn)	14.6µM*	i	-0.2%	-6.3%	23.8
Cc1ccc(NS(=O)(=O)c2cccc(C(=O)NCC(c3ccco3)N3CCCC3)c2)cc1 (stereo not drawn)	i	i	u	11.6µM*	-3.2
COc1ccc(C(=O)CN2C3=NCCCN3c3ccccc32)cc1OC	i	i	0.259µM*	-0.7%	-9.1
CN(C(=O)CSC1=Nc2ccccc2C2=NC(c3ccccc3)C(=O)N12)C1CCCCC1 (stereo not drawn)	5.17µM*	i	9.5%	u	7.2
CC(=O)c1cccc(-c2ccnc3c2CC(C(=O)NCCC(F)(F)F)O3)c1 (stereo not drawn)	u	7.31µM*	x	x	74.2

Compound activity from PubChem BioAssay.
